Test results from PubChem BioAssay (NCI).
This is part of a sample that, as a whole, favours compounds with a hit. Of some 83,000 tested, about 20% had one in any assay.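 Compound tested at a single concentration for 48 hours in 96-well plates; a percent growth value below 10 was scored as active.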 Values without a mark were called inactive. Activity calls are given as the source filed them.

Experiments:
Test in all cases: NCI-60 one-dose screen, 48 h (100 = growth as untreated, 0 = no growth, -100 = all killed)
NCI-H226 lung = conditions: 10 µM
NCI-H322M lung = conditions: 10 µM
HOP-62 NSCLC = conditions: 10 µM
NCI-H460 lung = conditions: 10 µM
NCI-H522 lung = conditions: 10 µM
A549/ATCC NSCLC = conditions: 10 µM
COLO 205 colon = conditions: 10 µM
DU-145 prostate = conditions: 10 µM
SF-268 CNS = conditions: 10 µM
SF-295 CNS = conditions: 10 µM
SF-539 CNS = conditions: 10 µM
UACC-257 melanoma = conditions: 10 µM
HT29 colon = conditions: 10 µM
SNB-75 CNS = conditions: 10 µM
U251 CNS = conditions: 10 µM
PC-3 prostate = conditions: 10 µM
SK-MEL-5 melanoma = conditions: 10 µM
UACC-62 melanoma = conditions: 10 µM
SK-MEL-2 melanoma = conditions: 10 µM
HL-60(TB) leukemia = conditions: 10 µM unless noted

Compound | growth (NCI-H226 lung) | growth (NCI-H322M lung) | growth (HOP-62 NSCLC) | growth (NCI-H460 lung) | growth (NCI-H522 lung) | growth (A549/ATCC NSCLC) | growth (COLO 205 colon) | growth (DU-145 prostate) | growth (SF-268 CNS) | growth (SF-295 CNS) | growth (SF-539 CNS) | growth (UACC-257 melanoma) | growth (HT29 colon) | growth (SNB-75 CNS) | growth (U251 CNS) | growth (PC-3 prostate) | growth (SK-MEL-5 melanoma) | growth (UACC-62 melanoma) | growth (SK-MEL-2 melanoma) | growth (HL-60(TB) leukemia)
CC1=C(CCC=NNC(N)=O)C2=C(C)C3(CC3)[C@@](C)(O)C(=O)C2=C1 | -71.7% (active) | -13% (active) | -78.8% (active) | -24.8% (active) | -90.4% (active) | -28.6% (active) | -91.4% (active) | -29.2% (active) | -31.4% (active) | 1.93% (active) | -99.1% (active) | -76.1% (active) | -31% (active) | -96.2% (active) | -77.4% (active) | 2.58% (active) | -100% (active) | -88.1% (active) | -76.9% (active) | 
CC1=C(C=O)C2=C(C)C3(CC3)[C@@](C)(O)C(=O)C2=C1 | 45.9% | 67.2% | 37.5% | 2.24% (active) | -76.5% (active) | 17.8% | 30.4% | 8.41% (active) | 36.2% | 70.5% | -47.8% (active) | 73.8% | 15.8% | 16.5% | -43.9% (active) | 26.1% | -91.5% (active) | 49.3% | 8.32% (active) | 
CC(=O)Oc1ccccc1C(=O)[Se]C(=NC(C)C)NC(C)C | -67.2% (active) | -82.6% (active) | -70.9% (active) | -70.2% (active) | -97% (active) | -3.31% (active) | -69% (active) | -92.6% (active) | -30.9% (active) | -79% (active) | -98% (active) | -95.1% (active) | -57% (active) | -94.6% (active) | -87.8% (active) | -62.9% (active) | -84.4% (active) | -44.2% (active) | -79.4% (active) | -41.3% (active)
COc1ccc(-c2nc(SCC(C)C)nc(NCCc3c[nH]c4ccccc34)c2C#N)cc1 |  |  |  |  |  |  |  |  |  |  |  |  |  |  |  |  |  |  |  | 63.2%
CC1=C2C(=C[C@@](C)(COP(=O)(Oc3ccccc3)Oc3ccccc3)[C@@H]2O)C(=O)[C@@](C)(O)C12CC2 | -63.9% (active) | -59.5% (active) | -88.4% (active) | -35.4% (active) | -93.4% (active) | -53.9% (active) | -95.8% (active) | -96.3% (active) | -74.3% (active) | -59% (active) | -99.1% (active) | -41.2% (active) | -57.3% (active) | -94% (active) | -43.4% (active) | -31% (active) | -99.2% (active) | -87.7% (active) | -83.9% (active) | 
